# PubChem BioAssay (EPA / NIEHS)
# Inconclusive results are not listed. Activity calls are given as the source filed them. The calls were made as follows: active = hit-call score of the fitted dose curve at least 0.9, where 1 is the maximum; inconclusive = response in the unintended direction; inactive = score below 0.9.
# Experiments:
# [1] = ACEA_AR_agonist_AUC_viability: ACEA Biosciences xCELLigence Real-Time Cell Analysis on Androgen Receptor Agonism for Viability (AID 2283775);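 as to AC50: viability read 80 hours after compound addition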
# Summary of the method: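 Real-time impedance tracking of 22Rv1 growth, readings every 5 min for 5 h then hourly; area-under-curve viability endpoint at 80 hours, relative to DMSO. Compounds at eight concentrations, 1:4 steps, top 100 uM, n = 2.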
# [2] = ACEA_ER_AUC_viability: ACEA Biosciences xCELLigence Real-Time Cell Analysis on Estrogen Receptor Agonism for Viability (AID 2283782);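 also: continuous compound exposure with impedance area under curve over 80 h; hit means loss of impedance signal meaning reduced cell growth or viability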
# Summary of the method: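 T-47D; phenol red-free RPMI1640 + 10% CS-FBS; 8 conc., 1:4 serial, max 100 uM final, ≤0.5% DMSO; n = 2; continuous exposure; impedance monitored to 80 h post-dose; AUC vs DMSO.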
# [3] = ACEA_AR_antagonist_AUC_viability: ACEA Biosciences xCELLigence Real-Time Cell Analysis on Androgen Receptor Antagonism for Viability (AID 2283776);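 also: 22Rv1 human prostate cancer cells growing on impedance electrode plates; hits lower the growth signal relative to DMSO meaning cytotoxicity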
# Summary of the method: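 Viability endpoint from label-free cell-index monitoring: 22Rv1 cultures treated with an eight-point 1:4 dilution series starting at 100 uM final, AUC at 80 h fitted against DMSO.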
# [4] = STM_H9_NormalizedViability: Cytotoxicity Assessment at 120 hours in the Stemina devTOX quickPredict H9 human embryonic stem cell (hESC)-based Assay (AID 2283784)
# Summary of the method: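 Pluripotent H9 hESCs were exposed, with chemical and media replaced every 24 h. Viability was read by CellTiter-Fluor fluorescence, background-corrected and normalized to the 0.1% DMSO neutral control per plate. Loss of signal was fitted.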
# AR (gene 367) [5] = biological target: AR (gene 367) (UniProt P10275); assay: ACEA_AR_antagonist_80hr: ACEA Biosciences xCELLigence Real-Time Cell Analysis on Androgen Receptor Antagonism for Proliferation (AID 2283787);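 also: 22Rv1 human prostate cancer cells with growth followed by electrical impedance; hits lower the impedance growth signal relative to DMSO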
# AR (gene 367), sequence (P10275 whole entry, looked up): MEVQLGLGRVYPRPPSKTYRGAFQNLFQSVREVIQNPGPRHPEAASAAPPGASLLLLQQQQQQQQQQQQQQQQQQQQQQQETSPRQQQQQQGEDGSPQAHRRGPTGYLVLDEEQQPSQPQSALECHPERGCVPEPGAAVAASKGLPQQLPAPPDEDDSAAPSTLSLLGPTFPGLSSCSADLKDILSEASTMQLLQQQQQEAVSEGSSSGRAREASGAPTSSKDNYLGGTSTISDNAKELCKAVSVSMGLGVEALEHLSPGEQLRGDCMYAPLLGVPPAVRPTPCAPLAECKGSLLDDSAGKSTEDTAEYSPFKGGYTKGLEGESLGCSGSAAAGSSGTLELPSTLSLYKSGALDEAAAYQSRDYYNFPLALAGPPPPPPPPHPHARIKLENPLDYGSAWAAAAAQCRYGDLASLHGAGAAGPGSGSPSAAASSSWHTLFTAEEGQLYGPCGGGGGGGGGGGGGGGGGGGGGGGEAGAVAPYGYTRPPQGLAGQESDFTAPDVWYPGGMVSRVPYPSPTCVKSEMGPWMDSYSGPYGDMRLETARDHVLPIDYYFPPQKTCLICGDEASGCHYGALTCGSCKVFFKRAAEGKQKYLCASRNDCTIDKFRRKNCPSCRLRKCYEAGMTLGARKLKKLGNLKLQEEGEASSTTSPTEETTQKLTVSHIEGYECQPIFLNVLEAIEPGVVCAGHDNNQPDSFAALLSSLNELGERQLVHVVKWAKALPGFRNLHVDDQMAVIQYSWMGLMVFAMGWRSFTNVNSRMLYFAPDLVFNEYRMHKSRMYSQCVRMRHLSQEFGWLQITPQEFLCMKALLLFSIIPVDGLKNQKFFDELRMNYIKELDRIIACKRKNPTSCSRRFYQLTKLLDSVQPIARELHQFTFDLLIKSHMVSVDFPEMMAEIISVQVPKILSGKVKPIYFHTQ
# Summary of the method: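 Growth-kinetic antagonist readout in 22Rv1 cells, taken 80 h after continuous compound exposure. Activity fitted as signal loss relative to DMSO negative control.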
# AR (gene 367) [6] = biological target: AR (gene 367) (UniProt P10275); assay: ACEA_AR_agonist_80hr: ACEA Biosciences xCELLigence Real-Time Cell Analysis on Androgen Receptor Agonism for Proliferation (AID 2283783);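 also: hits increase impedance growth signal above DMSO baseline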
# Summary of the method: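 Androgen-driven proliferation in 22Rv1 cells is tracked as electrical impedance, taken 80 h after continuous exposure to compound (eight concentrations, 1:4 steps, maximum 100 uM final). Activity is fitted in the positive direction with DMSO as baseline.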
compound,measurement,setting,value
CC(C)CCCCCCCOC(=O)CCCCC(=O)OCCCCCCCC(C)C,outcome,[1],inactive
same,outcome,[2],inactive
O=c1n(CC2CO2)c(=O)n(CC2CO2)c(=O)n1CC1CO1 (stereo not drawn),AC50,[1],0.571 µM (active)
same,AC50,[3],1.02 µM (active)
same,AC50,[2],35.7 µM (active)
same,AC50,[4],1.06 µM (active)
O=c1[nH]c2ccc(S(=O)CCN3CCC(Cc4ccc(F)cc4)CC3)cc2o1 (stereo not drawn),outcome,[1],inactive
same,outcome,[3],inactive
same,outcome,[2],inactive
same,outcome,[4],inactive
COC(=O)c1c(Cl)c(Cl)c(C(=O)OC)c(Cl)c1Cl,outcome,[1],inactive
same,outcome,[2],inactive
CCOc1cccc(-n2cc(C(=O)N3CCN(c4cc(C(=O)O)c5ccccc5c4)CC3)nc2-c2ccc(C)cc2)c1,AC50,[1],7.41 µM (active)
same,AC50,[3],11.5 µM (active)
same,outcome,[2],inactive
same,AC50,AR (gene 367) [5],12.5 µM (active)
O=C(OC[C@H]1O[C@@H](OC(=O)c2cc(O)c(O)c(OC(=O)c3cc(O)c(O)c(O)c3)c2)[C@H](OC(=O)c2cc(O)c(O)c(OC(=O)c3cc(O)c(O)c(O)c3)c2)[C@@H](OC(=O)c2cc(O)c(O)c(OC(=O)c3cc(O)c(O)c(O)c3)c2)[C@@H]1OC(=O)c1cc(O)c(O)c(OC(=O)c2cc(O)c(O)c(O)c2)c1)c1cc(O)c(O)c(OC(=O)c2cc(O)c(O)c(O)c2)c1,AC50,[1],26.3 µM (active)
same,outcome,[2],inactive
COC(=O)CC(=O)OC,outcome,[1],inactive
same,outcome,[2],inactive
CCOC(=O)COc1ccc2c(c1)CC(NCC(O)c1cccc(Cl)c1)CC2 (stereo not drawn),AC50,[1],63.6 µM (active)
same,AC50,[2],16.2 µM (active)
Cn1c(=O)cc(Oc2ccc(F)cc2F)c2cnc(NCC(C)(C)O)nc21,outcome,[4],inactive
CCOC(=O)CC(CC(=O)OCC)(OC(C)=O)C(=O)OCC,outcome,[3],inactive
CC(C)CCCCCCOC(=O)c1ccc(C(=O)OCCCCCCC(C)C)c(C(=O)OCCCCCCC(C)C)c1,outcome,[3],inactive
CN(C)c1ccc(N=NS(=O)(=O)O)cc1,outcome,[2],inactive
same,AC50,AR (gene 367) [6],10.7 µM (active)
same,AC50,[4],21.1 µM (active)
CC(C)c1cccc(C(C)C)c1N1C(=O)c2ccc(O)cc2C1=O,AC50,[1],19.4 µM (active)
same,AC50,[2],80.3 µM (active)
same,AC50,[4],20.6 µM (active)
CC(C)=CCC/C(C)=C\CO,outcome,AR (gene 367) [6],inactive
CC[C@H](C)C(=O)O[C@H]1C[C@@H](C)C=C2C=C[C@H](C)[C@H](CC[C@@H]3C[C@@H](O)CC(=O)O3)[C@H]21,outcome,[1],inactive
same,AC50,[2],28.2 µM (active)
same,outcome,[4],inactive
CNS(=O)(=O)c1cc(C(=O)N2CCC(CCN3C4CCC3CC(n3c(C)nc5ccccc53)C4)(c3cccc(F)c3)CC2)c(Cl)cc1F (stereo not drawn),AC50,[2],19.2 µM (active)
CNCc1ccc(NC(=O)c2c[nH]c3c2C(=O)CCC3)cc1,AC50,[1],50 µM (active)
same,outcome,[4],inactive
Fc1ccccc1[C@@H](F)COC1CCC(Nc2ncnc3[nH]ncc23)CC1 (stereo partly drawn),AC50,[1],63.2 µM (active)
same,outcome,[4],inactive
same,AC50,AR (gene 367) [5],54 µM (active)
COc1ccc2sc(C(=O)Nc3nnn[nH]3)c(OC(C)C)c2c1,AC50,[1],9.32 µM (active)
same,AC50,[2],9.87 µM (active)
same,AC50,[4],2.01 µM (active)
CCC(C)(C)C(=O)O[C@H]1C[C@@H](C)C=C2C=C[C@H](C)[C@H](CC[C@@H]3C[C@@H](O)CC(=O)O3)[C@H]21,AC50,[1],29.9 µM (active)
same,AC50,[2],30.5 µM (active)
same,outcome,[4],inactive
CC(=O)OC[C@H]1O[C@@](COC(C)=O)(O[C@H]2O[C@H](COC(C)=O)[C@@H](OC(C)=O)[C@H](OC(C)=O)[C@H]2OC(C)=O)[C@@H](OC(C)=O)[C@@H]1OC(C)=O,outcome,[3],inactive
CC1(C)C(=O)N(Br)C(=O)N1Br,outcome,[1],inactive
same,outcome,AR (gene 367) [5],inactive
CCc1cc(SCc2sc(-c3ccc(C(F)(F)F)cc3)nc2CN2CCN(c3ccc(OC)cc3)CC2)ccc1OCC(=O)O,AC50,[2],34.5 µM (active)
CCOC(=O)c1ccc(C2CCC(NC[C@H](O)COc3ccc(O)c(NS(C)(=O)=O)c3)CC2)cc1 (stereo partly drawn),AC50,[2],5.31 µM (active)
same,outcome,[4],inactive
CC(C)=CCCC(C)=CC=O,outcome,[1],inactive
same,outcome,[4],inactive
Nc1nc2ncc(CNc3ccc(C(=O)N[C@@H](CCC(=O)O)C(=O)O)cc3)nc2c(=O)[nH]1,outcome,[1],inactive
same,outcome,[4],inactive
same,outcome,AR (gene 367) [5],inactive
On1ccccc1=S,AC50,[1],9.92 µM (active)
same,AC50,[2],88.8 µM (active)
same,AC50,[4],8.35 µM (active)
NC(=O)NO,outcome,[1],inactive
same,AC50,[4],341 µM (active)
Nc1cccc(N)c1,outcome,[3],inactive
CCCCC(CC)COC(=O)c1ccc(C(=O)OCC(CC)CCCC)cc1 (stereo not drawn),AC50,[2],80 µM (active)
same,outcome,AR (gene 367) [6],inactive
same,outcome,AR (gene 367) [5],inactive
O=C(O)c1cc(N=Nc2ccc(S(=O)(=O)Nc3ccccn3)cc2)ccc1O,outcome,[3],inactive
COCCOCCOCCOC,outcome,[4],inactive
CCCC(=O)OCC,outcome,[3],inactive
same,outcome,[2],inactive
C[C@](N)(Cc1ccc(O)c(O)c1)C(=O)O,outcome,[2],inactive
CCN(C(=O)c1cc(C)cc(OC[C@H](C)Nc2ccncc2)c1)C(C)C,AC50,[1],33.8 µM (active)
same,outcome,[4],inactive
O=C(O)c1cccc(Oc2ccccc2)c1,outcome,[3],inactive
same,outcome,[2],inactive
Nc1ccc(Nc2ccccc2)cc1,AC50,[1],93 µM (active)
same,AC50,[4],6.7 µM (active)
